Among the data in PubChem BioAssay (NCI) are growth values, retold here.

This is part of a sample that, as a whole, favours compounds with a hit. Of some 83,000 tested, about 20% had one in any assay.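 Negative percent growth values reflect cell death: -40 means 40% of the cells present at the start died, and -100 means all died.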 Values without a mark were called inactive. The source made the active and inactive calls. The calls were made as follows: active = growth percent below 10; inactive = the rest.

Some test systems named below: DU-145 prostate; K-562 leukemia; MALME-3M melanoma; MDA-MB-231 breast; RXF 393 renal; SF-268 CNS; SF-295 CNS; SF-539 CNS; UACC-257 melanoma; M14 melanoma; HCT-15 colon; HT29 colon; SNB-75 CNS; SNB-19 CNS; U251 CNS; SK-MEL-5 melanoma; UACC-62 melanoma; LOX IMVI melanoma; SK-MEL-28 melanoma; PC-3 prostate.
What all share (experiment): NCI-60 one-dose screen, 48 h (100 = growth as untreated, 0 = no growth, -100 = all killed)
Holding throughout (conditions): 10 µM unless noted

For `CC(C)C1=NOC(=O)C1=Cc1cn(-c2ccccc2)nc1-c1ccc(F)cc1`, the growth with DU-145 prostate is 74%; in the experiment with K-562 leukemia, 29.2%; in the experiment with MALME-3M melanoma, 90.8%; with MDA-MB-231 breast it was 98.1%; with RXF 393 renal, 82.2%; with SF-268 CNS, 91.2%. Also, the growth in the experiment with SF-295 CNS is 95.5%; with SF-539 CNS it was 89.6%; in the experiment on UACC-257 melanoma, 91%; in the experiment with M14 melanoma, 67.4%; in the experiment on HCT-15 colon, 61.4%; with HT29 colon, 28.8%. For the same compound, the growth in the experiment on SNB-75 CNS was 70.6%; in the experiment on SNB-19 CNS, 81.7%; in the experiment on U251 CNS it was 51.3%; with SK-MEL-5 melanoma, 78.9%; with UACC-62 melanoma, 75.5%; with LOX IMVI melanoma, 6.17% (active). Besides, the growth in the experiment on SK-MEL-28 melanoma is 82.7%.

Consider `O=C(CN1C(=O)NC2NC(=O)NC21)N/N=C/c1ccccc1[N+](=O)[O-]` (configuration not stated), for which the growth in the experiment with DU-145 prostate was 113%; with K-562 leukemia, 104%; in the experiment with MALME-3M melanoma, 107%; in the experiment with MDA-MB-231 breast, 114%; in the experiment on RXF 393 renal, 118%; in the experiment with SF-268 CNS, 107%. Also, the growth was 105% with SF-295 CNS; 95.2% with SF-539 CNS; 116% in the experiment on UACC-257 melanoma; 102% with M14 melanoma; 103% with HCT-15 colon; 112% in the experiment on HT29 colon. Also, the growth was 83.3% in the experiment on SNB-75 CNS; 96.8% in the experiment on SNB-19 CNS; 107% with U251 CNS; 101% in the experiment with PC-3 prostate; 99.3% in the experiment on SK-MEL-5 melanoma; 102% with LOX IMVI melanoma. In the experiment on SK-MEL-28 melanoma, the growth is 107%.

On to `CCn1c(SCC(=O)N/N=C(\C)c2ccc(Cl)cc2)nc2c1c(=O)n(C)c(=O)n2C`, for which the growth with DU-145 prostate was 108%; with K-562 leukemia, 98%; with MALME-3M melanoma it was 100%; in the experiment with MDA-MB-231 breast it was 104%; in the experiment with RXF 393 renal, 106%; in the experiment on SF-268 CNS, 98%. Further, the growth is 101% in the experiment on SF-295 CNS; 96.3% in the experiment with SF-539 CNS; 103% in the experiment with UACC-257 melanoma; 97.4% in the experiment with M14 melanoma; 104% in the experiment with HCT-15 colon; 103% in the experiment with HT29 colon. Moreover, the growth in the experiment with SNB-75 CNS is 79.6%; in the experiment on SNB-19 CNS, 99.2%; with U251 CNS, 104%; in the experiment with SK-MEL-5 melanoma, 99.3%; in the experiment with UACC-62 melanoma, 95.2%; in the experiment on LOX IMVI melanoma, 94.6%. In addition, the growth with SK-MEL-28 melanoma was 111%.

Take `C=C1C(=O)O[C@H]2[C@H]1CC/C(COC(=O)NCc1ccc(Cn3c(=O)sn(CCCCC)c3=O)cc1)=C\CC[C@@]1(C)O[C@@H]21`: the growth in the experiment with DU-145 prostate is 9.23% (active); in the experiment with K-562 leukemia, 1.16% (active); with MALME-3M melanoma, -14.5% (active); in the experiment on MDA-MB-231 breast, 31.1%; in the experiment with RXF 393 renal, 11.6%; with SF-268 CNS, 78.6%. For the same compound, the growth with SF-295 CNS was 102%; with SF-539 CNS, 46.5%; in the experiment on UACC-257 melanoma, 47.1%; in the experiment on M14 melanoma, 2.8% (active); with HCT-15 colon, 16.8%; in the experiment with HT29 colon it was -33.4% (active). Further, the growth is 74.4% with SNB-75 CNS; 85.9% in the experiment on SNB-19 CNS; 52% in the experiment with U251 CNS; 46.4% in the experiment with PC-3 prostate; 91.6% in the experiment on SK-MEL-5 melanoma; -11.6% (active) in the experiment on LOX IMVI melanoma. Further, the growth in the experiment on SK-MEL-28 melanoma was 47%.

As to `O=C(C[C@]1(O)C(=O)Nc2ccccc21)c1cccc(C(F)(F)F)c1`, the growth in the experiment with DU-145 prostate was 99.2%; in the experiment with K-562 leukemia it was 96%; with MALME-3M melanoma it was 83.1%; in the experiment on MDA-MB-231 breast, 91%; in the experiment with RXF 393 renal, 101%; with SF-268 CNS it was 85.8%. Also, the growth in the experiment with SF-295 CNS is 96.3%; in the experiment on SF-539 CNS it was 88%; in the experiment on UACC-257 melanoma it was 99.7%; in the experiment with M14 melanoma it was 93.1%; in the experiment with HCT-15 colon, 96.5%; in the experiment with HT29 colon, 96.1%. Moreover, the growth with SNB-75 CNS was 76.8%; with SNB-19 CNS, 95.9%; in the experiment with U251 CNS it was 92.4%; in the experiment on PC-3 prostate, 81.4%; in the experiment on SK-MEL-5 melanoma it was 91.7%; with LOX IMVI melanoma, 93.2%. Also, in the experiment with SK-MEL-28 melanoma, the growth was 91.6%.

As for `O=C(CSc1oc(-c2ccccc2)nc1S(=O)(=O)c1ccccc1)Nc1ccc(F)cc1`, the growth is 110% in the experiment with DU-145 prostate; 75.4% in the experiment with K-562 leukemia; 56.4% in the experiment with MALME-3M melanoma; 75.6% in the experiment with MDA-MB-231 breast; 90.5% in the experiment on RXF 393 renal; 85.7% in the experiment with SF-268 CNS. Besides, the growth was 73.4% in the experiment with SF-295 CNS; 65.6% with SF-539 CNS; 92.5% in the experiment on UACC-257 melanoma; 90.2% in the experiment on M14 melanoma; 73.7% with HCT-15 colon; 91.7% with HT29 colon. For the same compound, the growth with SNB-75 CNS is 87.8%; in the experiment on SNB-19 CNS, 93.5%; with U251 CNS it was 93.8%; in the experiment with SK-MEL-5 melanoma it was 78.8%; in the experiment with UACC-62 melanoma it was 66.4%; in the experiment with LOX IMVI melanoma it was 94%. The growth with SK-MEL-28 melanoma was 98.4%.

As to `O=C(Nc1ccc(Oc2cccc(F)c2)c(Cl)c1)c1cccnc1`, the growth in the experiment with DU-145 prostate is 21.8%; with K-562 leukemia it was 16.2%; in the experiment on MALME-3M melanoma, 47.2%; in the experiment with MDA-MB-231 breast, 60.2%; in the experiment with RXF 393 renal, 13.5%; in the experiment on SF-268 CNS, 53.7%. In addition, the growth is 40.1% in the experiment with SF-295 CNS; 4.06% (active) with SF-539 CNS; 56.1% in the experiment with UACC-257 melanoma; 15.9% in the experiment on M14 melanoma; 29.9% in the experiment with HCT-15 colon; 12.7% with HT29 colon. The growth with SNB-75 CNS is 7.85% (active); with SNB-19 CNS it was 42.6%; in the experiment with U251 CNS, 32.5%; in the experiment on PC-3 prostate, 24.6%; in the experiment on SK-MEL-5 melanoma it was -24% (active); in the experiment with LOX IMVI melanoma, 52.8%. The growth in the experiment with SK-MEL-28 melanoma is 54%.

Consider `C1CN(SSN2CCOCC2)CCO1`, for which the growth is 3.92% [100 µM] (active) in the experiment with DU-145 prostate; 15.2% [100 µM] with K-562 leukemia; -53.1% [100 µM] (active) in the experiment on MALME-3M melanoma; -79.4% [100 µM] (active) in the experiment on MDA-MB-231 breast; -62.6% [100 µM] (active) in the experiment on RXF 393 renal; -78.9% [100 µM] (active) in the experiment with SF-268 CNS. Moreover, the growth with SF-295 CNS was 5.96% [100 µM] (active); with SF-539 CNS, -37.6% [100 µM] (active); with UACC-257 melanoma, 49.6% [100 µM]; in the experiment with M14 melanoma it was -7.16% [100 µM] (active); with HCT-15 colon, 19.2% [100 µM]; in the experiment with HT29 colon, -50.6% [100 µM] (active). In addition, the growth in the experiment on SNB-75 CNS is 48.3% [100 µM]; in the experiment on SNB-19 CNS it was 67% [100 µM]; in the experiment on U251 CNS, -28% [100 µM] (active); in the experiment on SK-MEL-5 melanoma, 25.7% [100 µM]; in the experiment with UACC-62 melanoma, 19.8% [100 µM]; with LOX IMVI melanoma it was -41% [100 µM] (active). The growth with SK-MEL-28 melanoma was -43.3% [100 µM] (active).
